Records with an inconclusive call do not appear. Calls of active or inactive are those of the source. Unless noted, calls follow the shape of the dose curve; as a rule, active = well fitted curve in either direction with a large enough effect (not every such curve was filed as active); inconclusive = small, poorly fitted or top-dose-only effect, or another doubt; inactive = flat fitted curve, though single readings scatter.
Tests used:
[1] = AP1 Signaling Pathway (AID 357); settings: ME-180 AP-1-bla reporter, EGF-induced, beta-lactamase ratio, 5 h;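 also: ME-180 reporter cells stimulated with EGF at its EC50 level; % is scaled to controls: 0 for no effect and ±100 for the full control effect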
Procedure, shortened: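 A ratiometric CCF4 readout (405 nm excitation; 460 and 530 nm emission) quantified AP-1-driven beta-lactamase in ME-180 cells after 5 h with compound and EC50 EGF; AC50 values were derived for activators and inhibitors.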

[2] = NFAT Signaling Pathway (AID 444); settings: Jurkat NFAT-bla M1, carbachol, beta-lactamase ratio, 5 h; at 17.2 µM (top of the series);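 also: carbachol stimulus at about its EC50 of 1 µM final; % is scaled to controls: 0 for no effect and ±100 for the full control effect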
Procedure, shortened: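 Read-out: CCF4 FRET ratio (460 nm/530 nm) after 1 h RT dye loading, used for %activity and AC50 from titration series. Cells: Jurkat NFAT-β-lactamase/M1 line, treated with compound plus 1 uM carbachol for 5 h, 37 °C.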

[3] = Stat Signaling Pathway (AID 446); settings: ME-180 (cervical carcinoma) SIE beta-lactamase reporter, IL-6 stimulated, 5 h; at 17.2 µM (top of the series);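 also: ME-180 cervical cancer cells given 40 pM IL-6 alongside compound; SIE-controlled beta-lactamase reporter measured as 460/530 nm FRET emission ratio; % is scaled to controls: 0 for no effect and ±100 for the full control effect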
Procedure, shortened: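 IL-6/STAT signaling read in ME-180 cells via an SIE beta-lactamase reporter. Stimulus was 40 pM IL-6 (its AC50) for 5 hrs, so both activation and inhibition register.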

[4] = biological target: Glucocorticoid receptor (Homo sapiens) (UniProt P04150); assay: GR-GFP Redistribution (AID 450;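 active = compounds whose dose series gives a full or clear partial fitted curve of increased nuclear translocation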; also: potency is read from the fitted curve at half-maximal effect); settings: U2OS GR-GFP nuclear translocation, laser cytometry, 2 h
Chain of Glucocorticoid receptor (Homo sapiens) (P04150 whole entry, looked up, the tested form may be a part): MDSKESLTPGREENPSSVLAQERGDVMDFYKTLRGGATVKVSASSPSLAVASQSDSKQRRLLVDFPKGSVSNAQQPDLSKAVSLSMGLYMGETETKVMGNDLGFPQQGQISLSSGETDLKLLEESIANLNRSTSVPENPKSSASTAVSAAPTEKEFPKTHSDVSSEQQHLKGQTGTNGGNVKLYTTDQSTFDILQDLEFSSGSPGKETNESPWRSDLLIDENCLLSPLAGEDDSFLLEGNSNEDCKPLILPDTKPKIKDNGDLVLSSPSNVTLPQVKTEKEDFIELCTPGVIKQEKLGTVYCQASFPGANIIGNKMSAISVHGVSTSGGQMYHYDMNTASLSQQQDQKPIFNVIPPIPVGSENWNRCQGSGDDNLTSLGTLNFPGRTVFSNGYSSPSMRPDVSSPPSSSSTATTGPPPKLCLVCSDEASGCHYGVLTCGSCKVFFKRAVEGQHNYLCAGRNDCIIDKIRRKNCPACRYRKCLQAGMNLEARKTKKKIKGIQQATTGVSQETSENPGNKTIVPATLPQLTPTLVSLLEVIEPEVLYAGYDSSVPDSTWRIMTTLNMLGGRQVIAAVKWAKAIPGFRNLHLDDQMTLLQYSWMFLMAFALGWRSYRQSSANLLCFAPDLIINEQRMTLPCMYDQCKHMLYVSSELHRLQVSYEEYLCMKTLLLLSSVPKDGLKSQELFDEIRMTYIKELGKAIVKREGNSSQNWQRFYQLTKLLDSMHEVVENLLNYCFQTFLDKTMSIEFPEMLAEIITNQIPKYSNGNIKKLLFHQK

[5] = biological target: Cytochrome P450 1A2 (Homo sapiens) (UniProt P05177); assay: p450-cyp1a2 (AID 410; calls by dose curve; also: potency is read from the fitted curve at half-maximal effect;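 as to activity change, negative = inhibition: -100% = full effect of reference inhibitor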); settings: recombinant CYP1A2, luciferin-ME demethylation, luminescence; series mostly up to 25.6 µM
Chain of Cytochrome P450 1A2 (Homo sapiens) (P05177 whole entry, looked up): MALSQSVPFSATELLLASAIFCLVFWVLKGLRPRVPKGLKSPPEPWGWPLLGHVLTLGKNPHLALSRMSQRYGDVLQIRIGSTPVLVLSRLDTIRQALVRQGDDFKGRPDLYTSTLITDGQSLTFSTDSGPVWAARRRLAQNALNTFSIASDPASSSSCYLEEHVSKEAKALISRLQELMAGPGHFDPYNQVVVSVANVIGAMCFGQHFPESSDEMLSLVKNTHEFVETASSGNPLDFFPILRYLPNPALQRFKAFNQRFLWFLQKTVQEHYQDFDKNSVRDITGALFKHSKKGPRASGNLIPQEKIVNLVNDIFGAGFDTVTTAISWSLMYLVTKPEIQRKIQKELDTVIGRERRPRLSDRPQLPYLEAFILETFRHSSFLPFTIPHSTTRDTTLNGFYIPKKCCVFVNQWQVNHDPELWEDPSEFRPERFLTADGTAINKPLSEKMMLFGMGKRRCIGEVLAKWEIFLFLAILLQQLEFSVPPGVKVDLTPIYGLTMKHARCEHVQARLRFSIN
Procedure, shortened: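 Inhibition was calculated relative to 57 uM furafylline (full inhibition). The reaction used human CYP1A2 at 20nM with Luciferin-ME at its Km, 100uM, driven by an NADPH-regenerating system for 60 min at room temperature.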

[6] = biological target: Glucocorticoid receptor (Homo sapiens) (UniProt P04150); assay: GR-EFC Redistribution (AID 451; calls by dose curve; also: potency is read from the fitted curve at half-maximal effect); settings: CHO-K1 GR-EFC translocation, beta-gal luminescence, 2 h
Procedure, shortened: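 Translocation of GR-ED fusion to nuclear EA restores b-gal, read by luminescence after 1 h room-temperature detection. Engineered CHO-K1 biosensor cells, 1,000/well, exposed 2 h at 37 C to titrations up to 46 uM final.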

[7] = biological target: Mitogen-activated protein kinase 10 (Mus musculus) (UniProt Q61831); assay: JNK3 AlphaScreen Assay (AID 530); settings: JNK3 lysate, c-Jun phosphorylation; series mostly up to 25.6 µM;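 also: kinase came from lysate of stimulated human HepG2 cells; signal reports phosphorylation of biotinylated GST-cJun 1-79 at Ser73 with 10 µM ATP; % is scaled to controls: 0 for no effect and ±100 for the full control effect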
Procedure, shortened: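 Room-temperature AlphaScreen kinase assay; pre-activated HepG2 lysate as JNK3 source, biotin-GST-cJun(1-79) substrate, 10 uM ATP, compound 15 min preincubation.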

[8] = Cell Viability - BJ (AID 421; calls by dose curve;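 also: potency is read from the fitted curve at half-maximal effect; cells exposed to compound for 40 hours at 37 °C before readout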); settings: BJ fibroblast viability, qHTS
Procedure, shortened: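 Quantitative HTS: ATP depletion in BJ cells after 40 hr compound exposure in complete culture medium, detected with CellTiter-Glo; AC50 from standard Hill fits.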

[9] = Cell Viability - HepG2 (AID 433; calls by dose curve;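 also: potency is read from the fitted curve at half-maximal effect; cells exposed to compound for 40 hours; potency for ATP loss meaning cytotoxicity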); settings: qHTS
Procedure, shortened: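 In this qHTS format, a 40 h, 37 °C compound incubation of HepG2 cells in complete medium precedes a 20 min CellTiter-Glo step at room temperature. Tamoxifen and doxorubicin serve as positive controls; Hill-equation fits yield AC50.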

[10] = Cell Viability - MRC5 (AID 434; calls by dose curve;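 also: potency is read from the fitted curve at half-maximal effect; cells exposed to compound for 40 hours at 37 °C; potency reflects cytotoxicity seen as loss of intracellular ATP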); settings: MRC5 lung fibroblast viability, qHTS
Procedure, shortened: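 qHTS cytotoxicity in human lung fibroblast MRC5 cells; 40 hr treatment, 37 °C; cellular ATP by luciferase luminescence; DMSO = 0%, 100 uM tamoxifen = 100% inhibition; Hill-fit AC50.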

[11] = Cell Viability - SK-N-SH (AID 435; calls by dose curve;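 also: potency is read from the fitted curve at half-maximal effect; compound exposure lasted 40 h at 37 °C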); settings: SK-N-SH neuroblastoma cell viability qHTS
Procedure, shortened: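 Human neuroblastoma line, 40 h exposure at 37 °C, ATP quantified via luciferase luminescence; DMSO and 100 uM tamoxifen define 0 and 100% inhibition for AC50 fitting.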

[12] = Cell Viability - NIH 3T3 (AID 541; active = well fitted curve in the direction sought with a large enough effect; an effect the other way counts as inactive or inconclusive;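 also: cells exposed to compound for 40 hours; plate controls were DMSO alone for no effect and tamoxifen positive control for full effect; nearly all actives have a fitted effect of over 25% in size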); settings: NIH 3T3 cell viability, qHTS; activity change, negative = cytotoxicity: at 92.2 µM (top of the series)
Procedure, shortened: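 AC50 values reflect concentration-dependent loss of intracellular ATP in NIH 3T3 cells after 40 hr treatment in complete culture medium, quantified by luciferase-based luminescence.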

[13] = Cell Viability - HUV-EC-C (AID 542; active = well fitted curve in the direction sought with a large enough effect; an effect the other way counts as inactive or inconclusive;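 also: cells exposed to compound for 40 hours; % is scaled to controls: 0 for no effect and ±100 for the full control effect; nearly all actives have a fitted effect of over 35% in size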); settings: HUV-EC-C endothelial cell viability, qHTS; series mostly up to 92.2 µM
Procedure, shortened: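 Decrease in cellular ATP, quantified by luciferase luminescence, reflects toxicity in normal human vascular endothelial HUV-EC-C cells given compound for 40 hr in complete culture medium. Values are AC50s from concentration-response curves.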

[14] = Cell Viability - H-4-II-E (AID 543; active = well fitted curve in the direction sought with a large enough effect; an effect the other way counts as inactive or inconclusive;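 also: potency is read from the fitted curve at half-maximal effect; cells exposed to compound for 40 hours; nearly all actives have a fitted effect of over 35% in size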); settings: H-4-II-E rat hepatoma viability; series mostly up to 92.2 µM
Procedure, shortened: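 Here, cytotoxicity is measured in the rat hepatoma line H-4-II-E as loss of intracellular ATP after 40 hr compound treatment, detected by luciferase luminescence.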

CCN1CCN(c2cc3c(cc2F)c(=O)c(C(=O)O)cn3C2CC2)CC1
inactive: activity change, negative = inhibition ([1]; at 17.2 µM (top of the series)) 4.63% | activity change, negative = inhibition [2] 3.59% | activity, negative = inhibition [3] 20.5% | Potency [4] > 20.6 µM

CCCC1O[C@@H]2C[C@H]3[C@@H]4CCC5=CC(=O)C=C[C@]5(C)[C@H]4[C@@H](O)C[C@]3(C)[C@]2(C(=O)CO)O1 (stereo partly drawn)
inactive: activity change, negative = inhibition ([1]; at 17.2 µM (top of the series)) 2.92% | activity change, negative = inhibition [2] 23.6% | activity, negative = inhibition [3] -3.6%

CCN(CCCCOC(=O)c1ccc(OC)c(OC)c1)C(C)Cc1ccc(OC)cc1 (stereo not drawn)
inactive: activity change, negative = inhibition ([1]; at 17.2 µM (top of the series)) -6.87% | activity, negative = inhibition [3] 1.95% | Potency [4] > 20.6 µM
active: activity change, negative = inhibition [2] -93.3%

CN1CCN(CCCN2c3ccccc3Sc3ccc(S(=O)(=O)N(C)C)cc32)CC1
active: Potency [5] 12.6 µM
inactive: activity change, negative = inhibition ([1]; at 17.2 µM (top of the series)) 16.8% | activity, negative = inhibition [3] 5.77% | Potency [4] > 20.6 µM | Potency [6] > 20.6 µM | outcome [7]

CCC(NC(C)C)C(O)c1ccc(O)c(O)c1 (stereo not drawn)
inactive: activity change, negative = inhibition ([1]; at 17.2 µM (top of the series)) -6.11% | activity change, negative = inhibition [2] 3% | activity, negative = inhibition [3] 1.25%

COc1cc(NS(C)(=O)=O)ccc1Nc1c2ccccc2nc2ccccc12
inactive: activity change, negative = inhibition ([1]; at 38 µM (top of the series)) -9.96% | Potency [4] > 46 µM | Potency [6] > 46 µM
active: Potency [5] 7.94 µM

CC1(C)O[C@@H]2C[C@H]3[C@@H]4C[C@H](F)C5=CC(=O)CC[C@]5(C)[C@H]4[C@@H](O)C[C@]3(C)[C@]2(C(=O)CO)O1
inactive: activity change, negative = inhibition ([1]; at 17.2 µM (top of the series)) -0.38% | activity change, negative = inhibition [2] 16.2% | activity, negative = inhibition [3] -6.53%
active: Potency [4] 0.00217 µM

CC(O)(P(=O)(O)O)P(=O)(O)O
inactive: activity change, negative = inhibition ([1]; at 17.2 µM (top of the series)) -1.23% | Potency [5] | activity change, negative = inhibition [2] -2.6% | activity, negative = inhibition [3] 3.57% | outcome [7]

CCN1CCC[C@H]1CNC(=O)c1c(OC)ccc(Br)c1OC
inactive: activity change, negative = inhibition ([1]; at 17.2 µM (top of the series)) -5.77% | Potency [5] | activity change, negative = inhibition [2] -26.9% | activity, negative = inhibition [3] 14.1% | outcome [7]

CCCC(=O)Nc1ccc(OCC(O)CNC(C)C)c(C(C)=O)c1 (stereo not drawn)
inactive: activity change, negative = inhibition ([1]; at 17.2 µM (top of the series)) 0.101% | activity change, negative = inhibition [2] -15.3% | activity, negative = inhibition [3] 7.52% | Potency [4] > 20.6 µM

O=C(COc1ccc(Cl)cc1)N1CCN(Cc2ccc3c(c2)OCO3)CC1
active: Potency [5] 5.01 µM
inactive: activity change, negative = inhibition ([1]; at 17.2 µM (top of the series)) -14.6% | activity change, negative = inhibition [2] 15.3% | activity, negative = inhibition [3] 1.26% | outcome [7]

CC(=O)O[C@]1(C(C)=O)CC[C@H]2[C@@H]3C[C@H](C)C4=CC(=O)CC[C@]4(C)[C@H]3CC[C@@]21C
inactive: activity change, negative = inhibition ([1]; at 17.2 µM (top of the series)) 15.9% | Potency [8] > 92 µM | Potency [9] > 92 µM | Potency [10] > 92 µM | Potency [11] > 92 µM | activity change, negative = inhibition [2] 6.28% | activity, negative = inhibition [3] 11.1% | outcome [7] | Potency [13]
active: activity change, negative = cytotoxicity [12] -134% | Potency [14] 50.1 µM
